# Measurements from PubChem BioAssay (NCATS).
# Values joined by “and” are separate entries in the source; they are usually repeats but may differ in a detail not shown here. Identical values can stand only once. Results filed as inconclusive are left out. A call without a number means that no potency is given here. Active and inactive are the calls of the source. Unless noted, calls follow the shape of the dose curve; as a rule, active = well fitted curve in the direction sought with a large enough effect; inconclusive = small, poorly fitted or top-dose-only effect, or another doubt; inactive = no such curve, though single readings can be large; an effect the other way counts as inactive or inconclusive.
# What was measured:
# [1] = AP1 Signaling Pathway (AID 357; active = well fitted curve in either direction with a large enough effect, not every such curve was filed as active;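 also: ME-180 reporter cells stimulated with EGF at its EC50 level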); settings: ME-180 AP-1-bla reporter, EGF-induced, beta-lactamase ratio, 5 h
# Procedure, shortened: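 Titration-series screen for positive or negative modulators of EC50 EGF-induced signaling in ME-180 cells carrying an AP-1-driven beta-lactamase reporter. After 5 hours at 37 degrees Celsius, CCF4 460nm/530nm emission ratio gave %Activity; AC50 values derived.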
# [2] = Stat Signaling Pathway (AID 446; active = well fitted curve in either direction with a large enough effect, not every such curve was filed as active;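 also: ME-180 cervical cancer cells given 40 pM IL-6 alongside compound; SIE-controlled beta-lactamase reporter measured as 460/530 nm FRET emission ratio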); settings: ME-180 (cervical carcinoma) SIE beta-lactamase reporter, IL-6 stimulated, 5 h; at 17.2 µM (top of the series)
# Procedure, shortened: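 IL-6/STAT signaling read in ME-180 cells via an SIE beta-lactamase reporter. Stimulus was 40 pM IL-6 (its AC50) for 5 hrs, so both activation and inhibition register.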
# [3] = target: Glucocorticoid receptor (Homo sapiens) (UniProt P04150); assay: GR-EFC Redistribution (AID 451; calls by dose curve; also: potency is read from the fitted curve at half-maximal effect); settings: CHO-K1 GR-EFC translocation, beta-gal luminescence, 2 h
# Chain of Glucocorticoid receptor (Homo sapiens) (P04150 whole entry, looked up, the tested form may be a part): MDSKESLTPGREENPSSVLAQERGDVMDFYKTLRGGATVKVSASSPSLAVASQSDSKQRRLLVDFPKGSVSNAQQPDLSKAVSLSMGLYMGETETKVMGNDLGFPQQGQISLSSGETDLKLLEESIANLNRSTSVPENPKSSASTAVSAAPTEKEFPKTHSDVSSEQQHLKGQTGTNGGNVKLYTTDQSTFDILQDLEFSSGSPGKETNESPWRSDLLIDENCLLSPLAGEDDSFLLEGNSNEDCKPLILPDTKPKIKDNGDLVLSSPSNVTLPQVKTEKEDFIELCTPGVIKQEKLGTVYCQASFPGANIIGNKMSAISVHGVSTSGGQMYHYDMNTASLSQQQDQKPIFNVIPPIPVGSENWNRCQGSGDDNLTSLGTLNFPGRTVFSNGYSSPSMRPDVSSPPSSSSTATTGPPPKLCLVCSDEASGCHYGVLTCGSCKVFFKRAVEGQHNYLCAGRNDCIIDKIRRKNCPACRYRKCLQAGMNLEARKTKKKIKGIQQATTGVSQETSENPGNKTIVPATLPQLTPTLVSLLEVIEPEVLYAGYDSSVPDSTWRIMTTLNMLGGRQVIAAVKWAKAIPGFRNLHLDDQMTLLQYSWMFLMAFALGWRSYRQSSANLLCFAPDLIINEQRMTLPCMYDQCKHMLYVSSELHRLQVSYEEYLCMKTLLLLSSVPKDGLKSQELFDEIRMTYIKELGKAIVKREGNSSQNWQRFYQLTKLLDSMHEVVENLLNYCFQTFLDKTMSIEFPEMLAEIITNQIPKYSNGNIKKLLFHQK
# Procedure, shortened: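 CHO-K1 cells stably expressing nuclear-localized β-gal enzyme acceptor and GR fused C-terminally to the enzyme donor fragment; ligand-driven nuclear translocation restores β-gal by complementation. Compounds titrated up to 46 uM final, 2 h at 37 °C; luminescence read.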
# [4] = target: Mitogen-activated protein kinase 10 (Mus musculus) (UniProt Q61831); assay: JNK3 AlphaScreen Assay (AID 530; active = well fitted curve in either direction with a large enough effect, not every such curve was filed as active;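 also: kinase came from lysate of stimulated human HepG2 cells; signal reports phosphorylation of biotinylated GST-cJun 1-79 at Ser73 with 10 µM ATP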)
# Procedure, shortened: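 Inhibitors reduce antibody binding to phosphorylated biotin-cJun, lowering AlphaScreen luminescence. Lysates from HepG2 cells pre-activated by IL-1beta plus TNF-alpha supplied JNK3; compounds were titrated.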
# [5] = target: Guanine nucleotide-binding protein G(i) subunit alpha-1 (Homo sapiens) (UniProt P63096); assay: qHTS Assay for Inhibitors of RGS12 GoLoco Motif Activity (Green Fluorophore) (AID 879);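 also: negative values mean loss of peptide binding seen as reduced polarization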
# Chain of Guanine nucleotide-binding protein G(i) subunit alpha-1 (Homo sapiens) (P63096 whole entry, looked up): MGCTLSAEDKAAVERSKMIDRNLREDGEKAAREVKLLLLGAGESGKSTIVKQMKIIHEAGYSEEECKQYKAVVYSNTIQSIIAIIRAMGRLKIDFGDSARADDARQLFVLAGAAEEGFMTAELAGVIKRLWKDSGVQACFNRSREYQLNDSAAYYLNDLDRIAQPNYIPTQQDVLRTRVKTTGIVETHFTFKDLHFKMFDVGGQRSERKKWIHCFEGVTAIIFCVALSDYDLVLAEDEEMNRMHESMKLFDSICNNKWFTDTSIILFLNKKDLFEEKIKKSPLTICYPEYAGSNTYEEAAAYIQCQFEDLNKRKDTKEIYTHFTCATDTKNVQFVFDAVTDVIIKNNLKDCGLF
# Procedure, shortened: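 Fluorescence polarization assay: 50 nM Gαi1 with 10 nM FITC-labeled RGS12 GoLoco peptide in 10 mM Tris pH 7.5, 150 mM NaCl, 0.1 mM GDP, 0.05% NP40, 10 min at room temperature with compound.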
# [6] = target: Muscarinic acetylcholine receptor M1 (Rattus norvegicus) (UniProt P08482); assay: qHTS Assay for Antagonists of Acetylcholine Muscarinic M1 Receptor: Kinetic Measurement of Intracellular Calcium Response (AID 943); also: potency is read from the fitted curve at half-maximal effect; nearly all actives have a fitted effect of over 75% in size
# Chain of Muscarinic acetylcholine receptor M1 (Rattus norvegicus) (P08482 whole entry, looked up): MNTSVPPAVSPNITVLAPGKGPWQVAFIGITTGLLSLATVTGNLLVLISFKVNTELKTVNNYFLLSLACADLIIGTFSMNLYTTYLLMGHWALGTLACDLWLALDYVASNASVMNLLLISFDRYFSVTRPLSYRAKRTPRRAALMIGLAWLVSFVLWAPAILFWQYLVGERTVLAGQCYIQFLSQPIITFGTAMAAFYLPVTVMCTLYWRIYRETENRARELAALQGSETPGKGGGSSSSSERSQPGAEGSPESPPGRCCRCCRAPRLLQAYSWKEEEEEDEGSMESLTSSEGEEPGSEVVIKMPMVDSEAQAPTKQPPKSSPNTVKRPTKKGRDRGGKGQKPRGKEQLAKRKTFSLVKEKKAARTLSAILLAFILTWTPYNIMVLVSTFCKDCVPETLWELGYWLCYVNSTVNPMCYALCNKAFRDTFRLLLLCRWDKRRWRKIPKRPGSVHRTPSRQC
# Procedure, shortened: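 CHO cells expressing rat M1 receptor, Fluo-4 loaded, preincubated 10 min with compound, then stimulated with EC80 carbachol (100 nM final). Kinetic calcium fluorescence over 4 min; response taken as peak over basal signal.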
# [7] = target: Muscarinic acetylcholine receptor M1 (Rattus norvegicus) (UniProt P08482); assay: qHTS Assay for Antagonists of Acetylcholine Muscarinic M1 Receptor: Measurement of IP-One Response (AID 944); also: potency is read from the fitted curve at half-maximal effect; nearly all actives have a fitted effect of over 75% in size
# Procedure, shortened: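 CHO cells stably expressing rat M1, pretreated 10 min with compound, then stimulated 30 min with carbachol at EC80 (200 nM) in LiCl-containing buffer pH 7.4; IP1 accumulation read by HTRF competition (665/620 nm).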
# [8] = target: Pyruvate kinase (Leishmania mexicana) (UniProt Q27686); assay: qHTS Validation Assay for Inhibitors of Leishmania Mexicana Pyruvate Kinase (AID 945)
# Chain of Pyruvate kinase (Leishmania mexicana) (Q27686 2-499 E452W): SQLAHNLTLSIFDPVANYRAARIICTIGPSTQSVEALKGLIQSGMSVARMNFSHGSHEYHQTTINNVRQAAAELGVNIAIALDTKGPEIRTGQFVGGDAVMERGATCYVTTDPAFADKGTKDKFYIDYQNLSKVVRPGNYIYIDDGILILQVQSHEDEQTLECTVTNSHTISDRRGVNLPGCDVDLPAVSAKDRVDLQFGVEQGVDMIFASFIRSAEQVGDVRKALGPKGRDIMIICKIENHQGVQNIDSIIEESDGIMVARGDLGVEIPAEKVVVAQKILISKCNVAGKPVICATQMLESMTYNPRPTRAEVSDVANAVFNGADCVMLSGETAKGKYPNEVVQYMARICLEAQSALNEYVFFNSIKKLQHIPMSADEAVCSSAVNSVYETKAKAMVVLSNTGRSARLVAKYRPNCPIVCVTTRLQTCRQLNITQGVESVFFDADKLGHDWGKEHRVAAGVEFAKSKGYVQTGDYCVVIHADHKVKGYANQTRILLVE
# Procedure, shortened: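 Eight-point qHTS titrations; enzyme 0.2 nM LmPYK (E451W mutant); substrates 0.5 mM PEP, 0.1 mM ADP; 7 mM MgCl2; 1 h room temperature; PKLight luminescence normalized to neutral control.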
# [9] = target: Alpha-galactosidase A (Homo sapiens) (UniProt P06280); assay: Counterscreen for Glucocerebrosidase Inhibitors: qHTS Assay for Human alpha-Galactosidase at pH 4.5 (AID 992)
# Chain of Alpha-galactosidase A (Homo sapiens) (P06280 whole entry, looked up): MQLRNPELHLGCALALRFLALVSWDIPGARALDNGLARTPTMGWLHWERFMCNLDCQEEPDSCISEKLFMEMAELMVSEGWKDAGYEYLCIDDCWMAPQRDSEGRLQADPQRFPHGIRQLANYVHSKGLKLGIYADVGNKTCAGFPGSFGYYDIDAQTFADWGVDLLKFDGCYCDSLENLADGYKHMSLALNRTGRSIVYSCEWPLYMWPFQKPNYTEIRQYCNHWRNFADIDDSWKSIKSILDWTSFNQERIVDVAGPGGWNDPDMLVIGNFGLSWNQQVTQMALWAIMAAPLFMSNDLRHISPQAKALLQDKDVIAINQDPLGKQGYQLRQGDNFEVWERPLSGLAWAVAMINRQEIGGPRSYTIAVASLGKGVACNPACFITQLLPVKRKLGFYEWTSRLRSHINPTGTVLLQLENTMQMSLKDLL
# Procedure, shortened: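 Read-out is 4-methylumbelliferone fluorescence (365 nm excitation, 440 nm emission) after a pH 10 NaOH/glycine stop. Reactions held 2 nM enzyme and 80 uM substrate at pH 4.5 for 20 min at room temperature.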
# [10] = target: alpha-glucosidase (Oryza sativa, rice) (UniProt Q653V4); assay: Counterscreen for Glucocerebrosidase Inhibitors: qHTS Assay for Rice alpha-Glucosidase at pH 5.0 (AID 997)
# Procedure, shortened: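 Rice alpha-glucosidase (4 nM final) with 400 uM 4-methylumbelliferyl-alpha-D-glucopyranoside in citrate buffer pH 5.0, 20 min at room temperature, stopped at pH 10; fluorescence 365/440 nm, compounds 0.7 nM–77 uM, AC50 from Hill fits.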
# [11] = qHTS Assay for Lipid Storage Modulators (AID 1519; calls by dose curve); settings: Drosophila S3 cells, BODIPY lipid droplet/cell ratio, laser cytometry, cells loaded with oleic acid
# Procedure, shortened: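 Cells seeded at 5,000 per well were treated with compounds over a concentration series and loaded with oleic acid (400 uM, as added). Lipid droplet fluorescence (488 nm excitation, 500-530 nm channel) was read by laser-scanning cytometry and normalized to 20 uM Triacsin C.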
# [12] = target: Ubiquitin carboxyl-terminal hydrolase 1 (Homo sapiens) (UniProt O94782); assay: Inhibitors of USP1/UAF1: Pilot qHTS (AID 504865);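 also: rhodamine fluorescence freed from ubiquitin-rhodamine substrate followed over time; top concentration of the series differs between compounds; nearly all actives have a fitted effect of over 35% in size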
# Chain of Ubiquitin carboxyl-terminal hydrolase 1 (Homo sapiens) (O94782 whole entry, looked up): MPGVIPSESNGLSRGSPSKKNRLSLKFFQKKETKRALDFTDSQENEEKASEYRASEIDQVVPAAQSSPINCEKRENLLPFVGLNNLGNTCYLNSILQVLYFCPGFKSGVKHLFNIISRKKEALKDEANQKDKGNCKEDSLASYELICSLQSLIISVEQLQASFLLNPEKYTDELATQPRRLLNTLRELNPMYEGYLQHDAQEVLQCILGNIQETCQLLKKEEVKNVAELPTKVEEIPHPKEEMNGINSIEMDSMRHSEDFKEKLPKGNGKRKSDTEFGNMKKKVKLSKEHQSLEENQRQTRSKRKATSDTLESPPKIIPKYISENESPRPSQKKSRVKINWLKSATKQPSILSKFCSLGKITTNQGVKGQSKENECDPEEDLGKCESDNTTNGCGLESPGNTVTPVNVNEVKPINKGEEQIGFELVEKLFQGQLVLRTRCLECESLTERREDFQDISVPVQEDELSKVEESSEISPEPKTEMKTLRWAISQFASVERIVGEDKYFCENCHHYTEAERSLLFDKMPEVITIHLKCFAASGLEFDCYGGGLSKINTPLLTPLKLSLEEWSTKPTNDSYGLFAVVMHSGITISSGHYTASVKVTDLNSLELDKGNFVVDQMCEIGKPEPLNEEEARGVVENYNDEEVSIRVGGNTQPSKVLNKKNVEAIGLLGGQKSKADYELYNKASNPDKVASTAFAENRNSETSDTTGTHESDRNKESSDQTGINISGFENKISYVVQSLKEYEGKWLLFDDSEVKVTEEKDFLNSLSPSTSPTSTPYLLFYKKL
# Procedure, shortened: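 USP1/UAF1 complex (1nM) preincubated with compound 15 min at room temperature, then Ub-Rho substrate (150nM final) added. Fluorescence read kinetically at 480/540 nm, 6 reads every 60 seconds. Buffer: 50mM HEPES pH 7.8, 0.5mM EDTA, 0.1 mg/ml BSA, 1mM TCEP, 0.01% Tween-20.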
# [13] = target: DNA dC->dU-editing enzyme APOBEC-3G (Homo sapiens) (UniProt Q9HC16); assay: qHTS for inhibitors of Vif-A3G interactions: Validation (AID 588379)
# Chain of DNA dC->dU-editing enzyme APOBEC-3G (Homo sapiens) (Q9HC16 whole entry, looked up): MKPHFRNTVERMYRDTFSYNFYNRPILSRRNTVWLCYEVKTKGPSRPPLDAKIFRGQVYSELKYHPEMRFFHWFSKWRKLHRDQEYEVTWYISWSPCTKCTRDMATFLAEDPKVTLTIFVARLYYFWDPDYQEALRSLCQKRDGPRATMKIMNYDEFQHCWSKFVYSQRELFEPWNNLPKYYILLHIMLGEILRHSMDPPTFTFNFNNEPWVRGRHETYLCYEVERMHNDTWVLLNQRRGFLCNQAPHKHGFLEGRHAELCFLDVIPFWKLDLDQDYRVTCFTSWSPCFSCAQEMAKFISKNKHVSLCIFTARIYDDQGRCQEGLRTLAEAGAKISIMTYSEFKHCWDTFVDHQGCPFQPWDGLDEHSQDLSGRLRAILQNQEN
# Procedure, shortened: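 HeLa cells stably expressing Vif and A3G-eYFP, 700 cells/well, incubated overnight at 37 deg C, then exposed to compound overnight at 37 deg C. Inhibition of Vif-mediated degradation read as increased yellow fluorescence (Ex 488/Em 500-530) by laser-scanning cytometry.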
# [14] = tested on: Zika virus NS2B-NS3 protease; assay: Primary screen GU AMC qHTS for Zika virus inhibitors (AID 1347154); also: nearly all actives have a fitted effect of over 70% in size
# Procedure, shortened: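 Unlinked Zika NS2B hydrophilic domain/NS3 protease domain noncovalent complex (25 nM final) in 10 mM Tris-HCl pH 8.0, 0.01% Tween 20, with AMC peptide substrate. Fluorescence (ex 340, em 450 nm) change over 15 min, room temperature; percent inhibition fitted to 4-parameter Hill equation.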
# [15] = Counterscreen qHTS for small molecule stabilizers of the endoplasmic reticulum resident proteome: GLuc-NoTag assay (AID 1508627);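 also: SH-SY5Y cells given compound then 100 nM thapsigargin to empty ER calcium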
# Procedure, shortened: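 SH-SY5Y cells stably expressing constitutively secreted GLuc (no SERCaMP tag) were pre-incubated 5 h, treated with compound for 19 h, then 100 nM thapsigargin for 4 h at 37C; medium GLuc read by coelenterazine luminescence.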
# [16] = Cell Viability qHTS for small molecule stabilizers of the endoplasmic reticulum resident proteome (AID 1508629); settings: cell viability counter-screen, 100 nM thapsigargin for final 4 h;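 also: human SH-SY5Y neuroblastoma cells carrying the GLuc-SERCaMP reporter; compound exposure about 46 h in total before the viability read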
# [17] = Primary qHTS for small molecule stabilizers of the endoplasmic reticulum resident proteome: Secreted ER Calcium Modulated Protein (SERCaMP) assay (AID 1508630)
# Procedure, shortened: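 GLuc-SERCaMP-expressing SH-SY5Y cells, pretreated 16 h with compound, are challenged with thapsigargin to empty ER calcium stores; after 4 h, coelenterazine is added directly to the medium and luminescence is imaged.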
# [18] = target: Glucocorticoid receptor (Homo sapiens) (UniProt P04150); assay: GR-GFP Redistribution (AID 450;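 active = compounds whose dose series gives a full or clear partial fitted curve of increased nuclear translocation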; also: potency is read from the fitted curve at half-maximal effect); settings: U2OS GR-GFP nuclear translocation, laser cytometry, 2 h
# [19] = target: 3',5'-cyclic-AMP phosphodiesterase 4B (Homo sapiens) (UniProt Q07343); assay: qHTS Assay for Inhibitors of PDE-IV (AID 607; active = well fitted activation curve with a large enough effect in the main read-out, with a control signal flat, not every such curve was filed as active)
# Chain of 3',5'-cyclic-AMP phosphodiesterase 4B (Homo sapiens) (Q07343 whole entry, looked up): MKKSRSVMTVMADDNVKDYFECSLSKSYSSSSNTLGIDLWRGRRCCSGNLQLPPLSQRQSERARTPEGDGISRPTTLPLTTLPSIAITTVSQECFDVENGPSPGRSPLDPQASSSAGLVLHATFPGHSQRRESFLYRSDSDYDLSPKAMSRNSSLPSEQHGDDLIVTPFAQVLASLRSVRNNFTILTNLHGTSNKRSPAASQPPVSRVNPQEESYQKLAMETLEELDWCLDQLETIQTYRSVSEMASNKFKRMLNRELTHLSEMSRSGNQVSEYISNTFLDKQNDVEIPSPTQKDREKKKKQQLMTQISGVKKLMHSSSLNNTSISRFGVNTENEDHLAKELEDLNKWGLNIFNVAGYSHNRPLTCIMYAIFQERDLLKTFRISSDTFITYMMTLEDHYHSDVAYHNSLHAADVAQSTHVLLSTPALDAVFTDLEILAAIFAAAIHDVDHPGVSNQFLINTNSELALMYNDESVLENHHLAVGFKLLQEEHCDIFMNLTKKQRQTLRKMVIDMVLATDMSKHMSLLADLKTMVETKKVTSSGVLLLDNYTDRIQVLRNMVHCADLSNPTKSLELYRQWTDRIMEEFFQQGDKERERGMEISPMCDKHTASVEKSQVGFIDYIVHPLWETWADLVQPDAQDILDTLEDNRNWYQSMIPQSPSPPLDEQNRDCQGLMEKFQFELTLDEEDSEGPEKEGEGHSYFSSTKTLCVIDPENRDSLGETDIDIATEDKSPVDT
# Procedure, shortened: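 Live HEK293 cells with a modified cyclic nucleotide-gated (CNG) channel report intracellular cAMP via membrane-potential dye fluorescence (ex 535/em 590 nm). Endogenous PDE-IV was targeted. Compounds were tested at up to 22.9 uM final; RO 20-1724 100 uM served as control.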
# [20] = Confirmatory qHTS for small molecule stabilizers of the endoplasmic reticulum resident proteome: Secreted ER Calcium Modulated Protein (SERCaMP) assay (AID 1508628); also: nearly all actives have a fitted effect of over 40% in size
# Procedure, shortened: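 SH-SY5Y cells stably expressing GLuc-SERCaMP, treated 16 h with compound (primary 1.53, 7.67, 38.3 uM; confirmation 11 concentrations, up to 76.6 uM), then 100 nM thapsigargin for 4 h. Secreted Gaussia luciferase in medium read by coelenterazine luminescence.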
# [21] = measured here: cell count channel max response
# [22] = measured here: lipid channel max response
smiles,measurement,setting,value
C[C@@H]([C@H](O)c1ccc(O)cc1)N1CCC(Cc2ccccc2)CC1,"activity change, negative = inhibition",[1]; at 17.2 µM (top of the series),-4.89% (inactive)
same,"activity change, negative = inhibition",[1]; at 38 µM (top of the series),-7.76% (inactive)
same,"activity, negative = inhibition",[2],8.14% (inactive)
same,Potency,[3],> 46 µM (inactive) and > 20.6 µM (inactive)
same,Potency,[4],inactive
same,outcome,[5],inactive
same,Potency,[6],12.6 µM (active)
same,Potency,[7],7.94 µM (active)
same,Potency,[8],inactive
same,outcome,[9],inactive
same,outcome,[10],inactive
same,"activity change, negative = inhibition",[11]; at 25.7 µM (top of the series),-1.79% (inactive)
same,max response,[11]; [21],-1.79%
same,max response,[11]; [22],-6.29%
same,Potency,[12],inactive
same,Potency,[13],inactive
same,Potency,[14],inactive
same,Potency,[15],inactive
same,max response,[16],-8.82% (inactive)
N[C@@]1(C(=O)O)CO[C@H]2[C@H](C(=O)O)[C@H]21,Potency,[14],inactive
same,Potency,[17],inactive
CCCCC[C@H](O)/C=C/[C@H]1C=CC(=O)[C@@H]1CCCCCCC(=O)O,"activity change, negative = inhibition",[14],16.3% [at 6.83 µM] (inactive)
same,"activity change, negative = inhibition",[17],-11.3% [at 3.88 µM] (inactive)
COc1ccc2c3c1O[C@H]1C[C@H](O)C=C[C@@]31CCN(C)C2,Potency,[18],> 46 µM (inactive)
same,Potency,[3],> 46 µM (inactive)
same,Potency,[4],inactive
same,Potency,[19],inactive
same,"activity change, negative = inhibition",[11]; at 57.5 µM (top of the series),3.95% (inactive)
same,max response,[11]; [21],9.55%
same,max response,[11]; [22],14.8%
same,Potency,[13],inactive
same,Potency,[14],inactive
same,Potency,[15],inactive
CCC(=O)NC1Cc2ccccc2C(c2ccccc2)C1 (stereo not given),Potency,[14],inactive
same,Potency,[17],inactive
N=C(CC(O)COc1ccccc1-c1ccccc1)N1CCCCC1 (stereo not given),Potency,[14],inactive
same,Potency,[20],inactive
Nc1ncc2[nH]cnc2n1,Potency,[14],inactive
same,Potency,[17],inactive
N[C@@H](Cc1cc(I)c(Oc2ccc(O)cc2)c(I)c1)C(=O)O,Potency,[14],inactive
same,Potency,[17],inactive
CN(C)C1CCc2[nH]c3ccc(NC(=O)c4ccc(F)cc4)cc3c2C1 (stereo not given),Potency,[14],inactive
same,Potency,[15],inactive
same,max response,[16],-26.6% (inactive)
COc1c(O)c2c(=O)cc(OC)c3c4c(OC)cc(=O)c5c(O)c(OC)c(C[C@@H](C)OC(=O)c6ccccc6)c(c(c1C[C@@H](C)OC(=O)Oc1ccc(O)cc1)c23)c54,"activity change, negative = inhibition",[14],10.7% [at 4.99 µM] (inactive)
same,"activity change, negative = inhibition",[17],121% [at 3.88 µM] (inactive)
Nc1ncnc2c1ncn2[C@@H]1O[C@H](C(=O)NC2CC2)[C@@H](O)[C@H]1O,Potency,[14],inactive
same,Potency,[17],inactive
OC[C@H]1O[C@@H](n2cnc3c(NC4CCCC4)nc(Cl)nc32)[C@H](O)[C@@H]1O,Potency,[14],inactive
same,Potency,[17],inactive
